CHX counter – counter-screen for Shiga toxin inhibitors: cycloheximide protein synthesis inhibition; cell reporter, cycloheximide protein synthesis inhibition counterscreen; 300,000 compounds, 12% hits; max response, %; AID 2314; in the data active = max response mostly above about 13%, no sharp cut-off; inactive = mostly below about 14%; also: read at 38.3 µM for the half of the compounds with a filed dose; 0% is about no effect
Shiga toxin inh – inhibitors of Shiga toxin in Vero cells; Vero cells, Shiga toxin protein synthesis inhibition reporter; inhibition, % at 38.7 µM; AID 2315; 290,000 compounds, 9.2% hits; in the data active = inhibition mostly above about 28%, no sharp cut-off; inactive = mostly below about 43%; also: 0% is about no effect
MARV entry inh – blocks Marburg virus binding to or entry into cells; Potency, µM (doses to about 37.8 µM), for the others: at the top dose activity change, negative = inhibition, actives largely listed as inhibitors; 300,000 compounds, 1.8% hits; AID 540276; Marburg virus pseudotyped entry inhibition, cell reporter; calls by dose curve; tested in HEK293 cells; also: potency is read from the fitted curve at half-maximal effect; % is scaled to controls: 0 for no effect and ±100 for the full control effect
LASV entry inh – inhibitors of Lassa virus binding or cell entry; Lassa virus pseudotype entry inhibition, cell reporter; Potency, µM (series often up to 37.9 µM), for inactives: top-dose activity change, negative = inhibition, actives largely listed as inhibitors; AID 540256; 300,000 compounds, 1.2% hits; calls by dose curve; tested in HEK293 cells; also: potency is read from the fitted curve at half-maximal effect; % is scaled to controls: 0 for no effect and ±100 for the full control effect; nearly all actives have a fitted effect of over 50% in size
Vaccinia mCherry – vaccinia inhibition (mCherry reporter); Vaccinia virus mCherry reporter infection, fluorescence; Potency, µM (doses to about 36.5 µM), without a hit: top-dose activity change, negative = inhibition, usual class: inhibitors; 310,000 compounds, 0.63% hits; calls by dose curve; tested in A549 cells; also: potency is read from the fitted curve at half-maximal effect; % is scaled to controls: 0 for no effect and ±100 for the full control effect; nearly all actives have a fitted effect of over 35% in size
VACV Venus inh – inhibitors of vaccinia virus (Venus reporter). Vaccinia virus Venus reporter expression, fluorescence. Potency, µM (series often up to 36.5 µM), for inactives: at the highest dose activity change, negative = inhibition, most hits filed as inhibitors. 330,000 compounds, 0.46% hits; calls by dose curve; tested in A549 cells; also: potency is read from the fitted curve at half-maximal effect; % is scaled to controls: 0 for no effect and ±100 for the full control effect; nearly all actives have a fitted effect of over 30% in size
The depositor's hits bear a star; i = inactive; ? = inconclusive; . = no result given; + = active, no number; [ ] = another dose, or the depositor's remark. This excerpt belongs to a sample that is enriched for hits.

SMILES	CHX counter	Shiga toxin inh	MARV entry inh	LASV entry inh	Vaccinia mCherry	VACV Venus inh
N/C(=N\OC(=O)CCCN1C(=O)c2ccccc2C1=O)c1ccccn1	1	-3	5%[46.1 µM]	?	5%	0%
O=C(CSc1nc(-c2ccccc2)cs1)NCc1ccco1	22*	44*	?	3%	.	-20%
C=CCC(CC=C)(CNC(=O)C(=O)Nc1cc(C)ccc1OC)c1ccc(OC)c(OC)c1	.	.	-18%[46.1 µM]	?	-9%	-14%
CO/C([O-])=N/c1c[n+](-c2ccc(C)cc2)no1	22*	43*	0%	28%	.	-29%
CCN(CC)CCSc1c(C(C)C)cnc2c1c(=O)n(C)c(=O)n2C	.	.	.	3%[46.1 µM]	4%	-2%
Cc1ccc(-c2[nH]c3ccccc3c2C(C[N+](=O)[O-])c2ccco2)cc1 (stereo not drawn)	20*	25	?	?	.	?
CCOc1ccc2cc(C(=O)c3ccccc3)c(=O)oc2c1	33*	+	?	?	-13%	-7%
Cc1nn(-c2ccc(N3CCCCC3)nn2)c(C)c1CCC(=O)NCc1ccccc1	.	.	.	-3%[46.1 µM]	4%	-4%
O=C(Cn1cnc2c(cnn2-c2ccccc2)c1=O)OCc1ccccc1	30*	76*	20%[46.1 µM]	22%	-11%	-14%
O=C(NC(=S)Nc1ccc2ncccc2c1)c1ccccc1	52*	75*	?	?	-26%	-14%
COc1ccc(CN(CC2CCC(C(=O)O)CC2)C(=S)Nc2cc(Cl)ccc2OC)cc1 (stereo not drawn)	11	-5	.	.	.	.
CCc1ccc(/C=C/C(=O)c2ccc(N3CCOCC3)cc2)cc1	15*	+	-15%	-11%	?	-17%
O=C(NCc1ccccc1)C(=O)NCC1OCCN1S(=O)(=O)c1ccc([N+](=O)[O-])cc1 (stereo not drawn)	9	-7	.	.	10µM*	?
COc1cccc(N2C(=O)CC(NNC(=O)c3cccs3)C2=O)c1 (stereo not drawn)	19*	43*	8%	12%	i	-2%
CCn1c(CC(=O)Nc2ccccc2C)nnc1SCC(=O)NC1CCCC1	21*	19	0%[46.1 µM]	-7%[46.1 µM]	-8%	2%
CCc1ccc(C(=O)CSc2nc(C)cc(=O)[nH]2)cc1	32*	49*	22%[46.1 µM]	12%[46.1 µM]	i	-9%
C=CCOc1ccc(CNc2nccs2)cc1OC	26*	22*	8%	7%	.	-11%
O=[N+]([O-])c1ccc(Oc2cccnc2)c([N+](=O)[O-])c1	.	.	7.9µM*	?	-3%	?
CN1CCSc2ccc(C(=O)NCc3cccc(Br)c3)cc21	11*	21	.	.	i	6%
COc1ccc(CN(C(=S)Nc2ccccc2)C2CC(=O)N(c3ccc(F)cc3)C2=O)cc1 (stereo not drawn)	31*	35	?	-11%	.	-27%
CCOc1ccc2nc(NC(=O)C3=NNC(=O)CC3)sc2c1	17*	69	?	22%	-5%	-12%
CCOC(=O)C1CCCc2c1[nH]c1c(C(N)=O)cccc21 (stereo not drawn)	8	15	-7%	0%	i	-15%
CCCOC(=O)c1ccc(NC(=O)C2CCCO2)cc1 (stereo not drawn)	39*	66*	13%	9%	3%	-4%
Cc1ccc(S(=O)(=O)N2CCN(C(=O)C3CCCC3)CC2)cc1C	-1	-3	-9%[46.1 µM]	-20%	-3%	-2%
CCC[C@H]1CN(Cc2ccccc2)C(=O)[C@H]1CC(=O)NC	.	.	.	-4%[46.1 µM]	.	.
SMILES	CHX counter	Shiga toxin inh	MARV entry inh	LASV entry inh	Vaccinia mCherry	VACV Venus inh
N#Cc1ccc(OCC(=O)OCC(=O)N2CCc3ccccc32)cc1	.	.	.	.	i	-7%
Clc1ccc(C2NCCc3sccc32)cc1 (stereo not drawn)	-3	2	22%[46.1 µM]	13%	-15%	10%
Cc1cccc(-n2c(=S)[nH]c3c(oc4ccccc43)c2=O)c1	8.7*	40	0%	21%	-3%	-14%
O=c1[nH]cnc2c1ncn2[C@H]1C[C@H](O)[C@@H](CO)O1	.	.	.	.	28%	20%
O=C(Nc1cccnc1)c1ccccc1Cl	-3	.	?	0%	-11%	-10%
COc1ccc(-c2cc(C(=O)N3CCc4c(cnc(C)c4CNC(=O)c4ccsc4)C3)[nH]n2)cc1	.	.	.	.	-5%	12%
Cc1ccc(S(=O)(=O)n2nc(-c3ccco3)nc2SCc2ccccc2)cc1	34*	86*	-26%	1%	-18%	-9%
C=Cc1cccc(NC(=O)c2ccc(NC(=O)c3ccco3)cc2)c1	19*	35*	.	.	.	.
COc1cccc2cc(-c3n[nH]c(=S)n3C)oc12	-2	11	0%	-9%	i	-14%
COc1ccc(NC(=O)c2csnn2)cc1Cl	.	.	14%[46.1 µM]	17%[46.1 µM]	-16%	-12%
Cc1ccc(Cl)cc1N(C)C(=O)c1cn(C2CCCCC2)c(=O)c2c1c1ccccc1n2C	.	.	0%[46.1 µM]	?	-23%	-21%
Cc1nc(N)sc1-c1csc(Nc2cc(N(C)C)ccc2Cl)n1	.	.	.	.	-20%	-16%
COc1ccc([N+](=O)[O-])cc1NC(=S)Nc1ccccc1	-5	-10	5%	9%	.	-12%
Cc1nc(-c2cccc(NS(C)(=O)=O)c2)cs1	1	33	12%	6%	.	.
CCNc1nc(NC(C)C)nc(N(C#N)[C@@H](C)C(=O)N(C)C)n1	.	.	6%	.	.	.
O=C(NCCCc1ccccc1)c1ccc(-n2cncn2)c([N+](=O)[O-])c1	.	.	7%	-4%[46.1 µM]	0%	-15%
Cc1cccc(-c2noc(-c3ccc4c(c3)OCO4)n2)c1	-2	-5	?	?	i	-6%
COc1ccc(NC(=S)NC(=O)Cc2ccccc2)cc1	25*	.	.	.	.	.
COc1ccc(S(=O)(=O)N/N=C/c2ccc(OCCN3CCOCC3)c(OC)c2)cc1	20*	34	?	?	-6%	-4%
CCCC/C(O)=C1\C(=O)CCCC1=NCCc1c(C)[nH]c2ccc(OC)cc12	-2	-3	8.9µM*	?	?	-2%
CCOc1cccc2cc(-c3csc(NC(=O)CCC(=O)N4CCC(C)CC4)n3)c(=O)oc12	-1	21	-1%	?	.	.
O=C(Nc1cccc(NC(=S)NC(=O)c2cccs2)c1)c1ccccc1	-2	17	?	-29%	-2%	-24%
O=c1[nH]c(=O)n(C2CC(O)C(CO)O2)cc1I (stereo not drawn)	.	.	19%	19%[46.1 µM]	5µM*	?
O=C(Nc1nc2ccccc2[nH]1)c1cccs1	37*	75*	-19%[46.1 µM]	-6%[46.1 µM]	-8%	-3%
C=C[C@H]1CN2CC[C@H]1C[C@H]2[C@H](OC(=O)OCC)c1ccnc2ccc(OC)cc12	.	.	.	.	-17%	-14%
SMILES	CHX counter	Shiga toxin inh	MARV entry inh	LASV entry inh	Vaccinia mCherry	VACV Venus inh
Cc1ccc(CNc2nc(CN3CCNC(=O)C3)nc3ccccc23)o1	.	.	.	.	-16%	-13%
COc1ccccc1C(=O)Nc1nc2cc3c(cc2s1)OCCO3	34*	61*	.	.	-7%	?
COc1ccc(OC)c(C2=NO[C@@](CC(=O)O)(C(=O)Nc3ccc4c(c3)OCCO4)C2)c1	65*	77*	0%[46.1 µM]	16%[46.1 µM]	-14%	-16%
CCCN(CCC)CCCNC(=O)c1cc2c(=O)n(C)c3ccccc3c2s1	.	.	?	5%[46.1 µM]	-8%	-6%
O=C(N/N=C/c1cn(-c2ccccc2)nc1-c1cc2ccccc2o1)c1ccccc1Br	66*	100*	10µM*	?	i	-11%
CS(=O)(=O)N1CCN(c2nc3ccc(Cl)cc3s2)CC1	7	47	16%[46.1 µM]	?	i[7.34 µM]	-6%[7.34 µM]

Screens from PubChem.
